Test results taken from the supplement of paper PMC10849652.
The full data set covers some 8,800 targets. This sample favours those with a hit. About 0.5% of all pairs of compound and target were hits.

What was measured:
Assay in all cases: log2 fold change, soluble protein after heating vs DMSO (PISA); higher = thermal stabilisation; K562 lysate, 10 uM; active = over 0.2 and 3.5 SD of the protein, either way, in both replicates (recomputed)
ibrutinib = compound: C=CC(=O)N1CCC[C@@H](n2nc(-c3ccc(Oc4ccccc4)cc3)c3c(N)ncnc32)C1 [ibrutinib]
How it was run: (§1)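 Quantification was by TMTpro 16plex LC-MS/MS with equalised channel sums, applied to the supernatant after 21,000xg for 90 min. Samples were crude K562 extract at 1 mg/mL protein in PBS pH 7.4 with 1 mM MgCl2, treated with 10 μM compound for 30 min, heated for 3 min across 48°C-58°C, pooled and brought to 0.5% NP-40 at 4°C. Values are log-two fold changes in thermal stability relative to solvent controls, from duplicates.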

[1] = compound: CC(=O)c1cnc2ccc(-c3cc(Cl)c(O)c(Cl)c3)nc2c1N[C@H]1CC[C@H](CN(C)C)CC1
How it was run: as §1

ralimetinib = compound: CC(C)(C)Cn1c(N)nc2ccc(-c3[nH]c(C(C)(C)C)nc3-c3ccc(F)cc3)nc21 [ralimetinib]
How it was run: as §1

[2] = compound: CC(C)(O)CC(=O)NCCn1ccc2ncnc(Nc3ccc(Oc4cccc(C(F)(F)F)c4)c(Cl)c3)c21
How it was run: as §1

[3] = compound: CC(C)C1=C2N=C(C=C(N2N=C1)NCC3=CC=CC=C3)NCCCCCCN
How it was run: as §1

[4] = compound: CC1=C(C(CC(=O)N1)C2=CC=C(C=C2)C(F)(F)F)C(=O)NC3=C(C=C4C(=C3)C=NN4)F
How it was run: as §1

[5] = compound: CC1=C(C2=C(C=C1)C(=O)C3=CC=CC=C3N2CCCN)C
How it was run: as §1

[6] = compound: CC1=C(C=C(C=C1)NC(=O)C2=CC(=CC=C2)C(C)(C)C#N)NC3=CC4=C(C=C3)N=CN(C4=O)C
How it was run: as §1

[7] = compound: CC1=C(C=C(C=C1)NC(=O)C2=CC(=CC=C2)N(C)C)NC(=O)C3=CC=C(C=C3)O
How it was run: as §1

[8] = compound: CC1=CC=C(C=C1)SC2=C3C=C(SC3=CN=C2)C(=O)N
How it was run: as §1

vemurafenib = compound: CCCS(=O)(=O)Nc1ccc(F)c(C(=O)c2c[nH]c3ncc(-c4ccc(Cl)cc4)cc23)c1F [vemurafenib]
How it was run: as §1

[9] = compound: CCCS(=O)(=O)Nc1ccc(F)c(C(=O)c2c[nH]c3ncc(Cl)cc23)c1F
How it was run: as §1

barasertib = compound: CCN(CCCOc1ccc2c(Nc3cc(CC(=O)Nc4cccc(F)c4)[nH]n3)ncnc2c1)CCOP(=O)(O)O [barasertib]
How it was run: as §1

[10] = compound: CC[C@@H]1C(=O)N(C)c2cnc(Nc3ccc(C(=O)NC4CCN(C)CC4)cc3OC)nc2N1C1CCCC1
How it was run: as §1

volasertib = compound: CC[C@@H]1C(=O)N(C)c2cnc(Nc3ccc(C(=O)N[C@H]4CC[C@H](N5CCN(CC6CC6)CC5)CC4)cc3OC)nc2N1C(C)C [volasertib]
How it was run: as §1

[11] = compound: CCn1c(C(=O)N(C2CC2)C2CC2)cc2c3c(ncn3C)c(Nc3cc(C)n(C)n3)nc21
How it was run: as §1

[12] = compound: CCn1cc(-c2ccnc3[nH]c(-c4cccc(CN(C)C)c4)cc23)c(-c2ccc(NC(=O)N(C)C)cc2)n1
How it was run: as §1

[13] = compound: CN1CCC(CNc2ccc3ncc(-c4cccc(OC(F)(F)F)c4)n3n2)CC1
How it was run: as §1

saracatinib = compound: CN1CCN(CCOc2cc(OC3CCOCC3)c3c(Nc4c(Cl)ccc5c4OCO5)ncnc3c2)CC1 [saracatinib]
How it was run: as §1

sotrastaurin = compound: CN1CCN(c2nc(C3=C(c4c[nH]c5ccccc45)C(=O)NC3=O)c3ccccc3n2)CC1 [sotrastaurin]
How it was run: as §1

Measured: log2 fold change

SULT1A1 (UniProt P50225)
UniProt P50225, sequence (P50225 whole entry, looked up): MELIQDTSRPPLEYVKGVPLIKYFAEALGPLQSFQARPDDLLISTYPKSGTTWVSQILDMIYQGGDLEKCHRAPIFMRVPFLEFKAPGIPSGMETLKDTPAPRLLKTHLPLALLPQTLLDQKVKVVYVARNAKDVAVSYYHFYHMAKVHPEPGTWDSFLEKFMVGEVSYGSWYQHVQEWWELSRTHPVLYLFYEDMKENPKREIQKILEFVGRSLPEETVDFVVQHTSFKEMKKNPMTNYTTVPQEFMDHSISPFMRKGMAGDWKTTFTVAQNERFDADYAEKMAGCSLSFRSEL
inactive: ibrutinib 0.02 | [1] -0.027 | ralimetinib 0.028 | [2] -0.03 | [3] 0.03 | [4] -0.009 | [5] -0.06 | [6] 0.022 | [7] 0.047 | [8] 0.006 | vemurafenib 0.014 | [9] 0.004 | barasertib -0.017 | [10] 0.032 | volasertib -0.046 | [11] -0.016 | [12] 0.014 | [13] -0.009 | saracatinib 0.037 | sotrastaurin -0.009

TANK (UniProt Q92844)
UniProt Q92844, sequence (Q92844 whole entry, looked up): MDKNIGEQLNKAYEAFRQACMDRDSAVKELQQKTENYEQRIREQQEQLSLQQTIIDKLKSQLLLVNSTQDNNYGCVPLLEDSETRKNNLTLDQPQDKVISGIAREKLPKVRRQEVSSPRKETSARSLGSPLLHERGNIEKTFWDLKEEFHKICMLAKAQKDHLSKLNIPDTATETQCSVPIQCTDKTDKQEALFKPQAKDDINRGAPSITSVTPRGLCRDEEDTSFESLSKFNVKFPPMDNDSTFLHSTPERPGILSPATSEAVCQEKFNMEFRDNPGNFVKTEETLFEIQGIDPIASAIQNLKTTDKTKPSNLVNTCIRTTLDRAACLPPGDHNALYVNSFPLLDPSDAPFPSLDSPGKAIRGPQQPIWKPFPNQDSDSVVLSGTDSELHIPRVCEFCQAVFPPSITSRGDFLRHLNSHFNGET
inactive: ibrutinib 0.042 | [1] 0.086 | ralimetinib -0.049 | [2] -0.003 | [3] 0.044 | [4] 0.061 | [5] 0.018 | [6] 0 | [7] 0.054 | [8] 0.002 | vemurafenib 0.023 | [9] 0.004 | barasertib 0.007 | [10] -0.026 | volasertib -0.02 | [11] 0.004 | [12] 0.18 | [13] -0.054 | saracatinib 0.01 | sotrastaurin 0

SMARCA4 (UniProt P51532)
UniProt P51532, sequence (P51532 whole entry, looked up): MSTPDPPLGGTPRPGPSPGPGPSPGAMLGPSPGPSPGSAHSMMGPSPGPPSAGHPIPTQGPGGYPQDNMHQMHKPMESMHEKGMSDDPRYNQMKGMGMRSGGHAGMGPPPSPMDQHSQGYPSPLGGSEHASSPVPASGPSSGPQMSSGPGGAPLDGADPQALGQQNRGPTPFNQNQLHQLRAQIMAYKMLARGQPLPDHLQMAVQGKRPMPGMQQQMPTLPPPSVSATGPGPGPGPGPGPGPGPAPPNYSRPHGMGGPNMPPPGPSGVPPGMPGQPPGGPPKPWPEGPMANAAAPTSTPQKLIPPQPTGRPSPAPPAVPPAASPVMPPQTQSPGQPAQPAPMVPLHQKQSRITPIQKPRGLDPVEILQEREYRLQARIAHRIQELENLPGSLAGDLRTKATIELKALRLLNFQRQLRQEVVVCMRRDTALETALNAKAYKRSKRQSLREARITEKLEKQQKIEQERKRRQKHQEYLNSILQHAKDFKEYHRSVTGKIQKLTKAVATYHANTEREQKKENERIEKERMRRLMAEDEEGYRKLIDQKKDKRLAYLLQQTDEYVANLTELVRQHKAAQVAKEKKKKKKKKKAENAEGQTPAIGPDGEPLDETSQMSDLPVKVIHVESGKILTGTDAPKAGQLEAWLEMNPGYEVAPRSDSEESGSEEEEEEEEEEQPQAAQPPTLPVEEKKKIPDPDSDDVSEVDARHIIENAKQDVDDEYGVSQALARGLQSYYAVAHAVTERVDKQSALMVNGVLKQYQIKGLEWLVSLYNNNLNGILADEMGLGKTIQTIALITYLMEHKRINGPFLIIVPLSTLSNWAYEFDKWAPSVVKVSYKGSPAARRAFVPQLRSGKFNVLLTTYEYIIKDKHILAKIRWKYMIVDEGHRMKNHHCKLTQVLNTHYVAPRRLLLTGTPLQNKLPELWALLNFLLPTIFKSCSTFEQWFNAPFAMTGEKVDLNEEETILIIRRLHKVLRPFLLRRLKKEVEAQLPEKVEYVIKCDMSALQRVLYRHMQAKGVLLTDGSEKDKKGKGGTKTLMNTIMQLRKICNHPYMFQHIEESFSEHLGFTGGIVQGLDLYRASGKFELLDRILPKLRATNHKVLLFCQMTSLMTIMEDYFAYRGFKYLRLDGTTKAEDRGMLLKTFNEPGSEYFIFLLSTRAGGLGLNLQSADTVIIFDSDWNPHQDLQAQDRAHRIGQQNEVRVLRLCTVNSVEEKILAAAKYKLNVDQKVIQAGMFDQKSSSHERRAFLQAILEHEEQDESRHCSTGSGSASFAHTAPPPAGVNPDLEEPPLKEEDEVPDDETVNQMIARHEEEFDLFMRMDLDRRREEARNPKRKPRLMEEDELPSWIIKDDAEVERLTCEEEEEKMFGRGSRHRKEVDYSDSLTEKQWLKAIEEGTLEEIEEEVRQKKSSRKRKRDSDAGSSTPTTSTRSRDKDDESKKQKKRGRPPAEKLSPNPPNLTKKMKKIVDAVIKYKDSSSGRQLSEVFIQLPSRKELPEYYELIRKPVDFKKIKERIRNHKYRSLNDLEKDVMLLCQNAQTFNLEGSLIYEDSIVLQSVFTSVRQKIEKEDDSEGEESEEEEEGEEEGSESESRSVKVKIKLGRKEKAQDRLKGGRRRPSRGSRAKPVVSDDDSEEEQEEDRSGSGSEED
inactive: ibrutinib 0.021 | [1] -0.007 | ralimetinib 0.035 | [2] 0.018 | [3] -0.009 | [4] -0.003 | [5] -0.032 | [6] -0.026 | [7] 0.028 | [8] 0.012 | vemurafenib 0.011 | [9] 0.006 | barasertib 0.038 | [10] -0.058 | volasertib -0.024 | [11] 0.02 | [12] -0.044 | [13] -0.024 | saracatinib 0.011 | sotrastaurin 0.034

STK39 (UniProt Q9UEW8)
inactive: ibrutinib -0.114 | [1] 0.011 | ralimetinib 0.012 | [2] -0.041 | [3] -0.015 | [4] 0.007 | [5] -0.045 | [6] -0.02 | [7] 0.037 | [8] -0.019 | vemurafenib 0.002 | [9] 0.01 | barasertib 0.012 | [10] -0.046 | volasertib -0.048 | [11] 0.001 | [12] -0.013 | [13] -0.027 | saracatinib -0.002 | sotrastaurin 0.02

TANGO6 (UniProt Q9C0B7)
UniProt Q9C0B7, sequence (Q9C0B7 whole entry, looked up): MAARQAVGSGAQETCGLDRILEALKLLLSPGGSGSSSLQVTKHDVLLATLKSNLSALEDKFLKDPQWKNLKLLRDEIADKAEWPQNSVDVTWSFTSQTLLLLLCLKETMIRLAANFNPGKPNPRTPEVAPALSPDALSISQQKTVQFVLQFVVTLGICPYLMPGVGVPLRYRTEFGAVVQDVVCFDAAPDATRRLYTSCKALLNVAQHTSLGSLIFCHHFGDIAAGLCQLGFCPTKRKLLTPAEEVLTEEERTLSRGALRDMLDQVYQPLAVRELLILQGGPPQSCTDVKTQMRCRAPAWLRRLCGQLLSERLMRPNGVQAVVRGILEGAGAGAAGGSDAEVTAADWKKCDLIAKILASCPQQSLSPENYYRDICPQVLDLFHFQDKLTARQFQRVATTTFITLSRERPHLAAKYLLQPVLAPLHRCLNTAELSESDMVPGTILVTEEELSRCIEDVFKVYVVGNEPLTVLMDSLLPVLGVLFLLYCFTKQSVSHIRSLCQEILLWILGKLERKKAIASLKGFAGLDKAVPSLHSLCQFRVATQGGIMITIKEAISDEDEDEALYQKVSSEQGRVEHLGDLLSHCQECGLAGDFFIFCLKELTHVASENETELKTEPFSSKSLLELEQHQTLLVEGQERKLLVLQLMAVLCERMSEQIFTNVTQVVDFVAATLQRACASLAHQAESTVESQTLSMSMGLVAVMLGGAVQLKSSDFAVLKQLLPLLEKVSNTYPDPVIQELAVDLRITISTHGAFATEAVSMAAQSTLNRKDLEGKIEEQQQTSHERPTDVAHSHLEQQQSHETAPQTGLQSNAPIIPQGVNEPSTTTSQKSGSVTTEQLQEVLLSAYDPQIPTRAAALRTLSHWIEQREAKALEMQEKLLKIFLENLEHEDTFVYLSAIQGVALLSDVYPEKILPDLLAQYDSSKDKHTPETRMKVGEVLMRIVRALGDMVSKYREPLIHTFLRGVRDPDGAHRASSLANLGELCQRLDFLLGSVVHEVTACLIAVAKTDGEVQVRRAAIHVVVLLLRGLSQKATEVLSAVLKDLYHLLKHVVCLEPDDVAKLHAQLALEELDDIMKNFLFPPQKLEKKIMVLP
inactive: ibrutinib -0.056 | [1] 0.039 | ralimetinib 0.023 | [2] 0.02 | [3] -0.067 | [4] -0.028 | [5] -0.017 | [6] -0.013 | [7] -0.02 | [8] -0.011 | vemurafenib 0.062 | [9] -0.113 | barasertib 0.036 | [10] 0.023 | volasertib 0.042 | [11] -0.054 | [12] -0.187 | [13] 0.121 | saracatinib -0.011 | sotrastaurin 0.081

SNX6, A0A0A0MRI2
inactive: ibrutinib -0.034 | [1] 0 | ralimetinib -0.005 | [2] -0.03 | [3] -0.011 | [4] -0.032 | [5] -0.001 | [6] 0.018 | [7] 0.039 | [8] -0.004 | vemurafenib 0.005 | [9] 0.025 | barasertib 0.006 | [10] -0.111 | volasertib -0.05 | [11] 0.026 | [12] 0.21 | [13] -0.126 | saracatinib -0.002 | sotrastaurin -0.013

SPR (UniProt P35270)
UniProt P35270, sequence (P35270 whole entry, looked up): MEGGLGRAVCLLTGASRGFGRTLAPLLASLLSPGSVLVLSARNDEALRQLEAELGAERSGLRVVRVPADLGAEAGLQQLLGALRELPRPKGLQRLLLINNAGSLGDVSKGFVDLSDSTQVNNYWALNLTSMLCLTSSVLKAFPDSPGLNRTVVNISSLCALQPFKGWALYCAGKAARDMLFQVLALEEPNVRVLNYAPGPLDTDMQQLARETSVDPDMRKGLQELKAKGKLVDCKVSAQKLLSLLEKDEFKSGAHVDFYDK
inactive: ibrutinib 0.027 | [1] 0.293 | ralimetinib 0.024 | [2] 0 | [3] -0.048 | [4] -0.051 | [5] -0.038 | [6] -0.046 | [7] -0.028 | [8] 0.023 | vemurafenib 0.01 | [9] 0.026 | barasertib -0.013 | [10] -0.014 | volasertib -0.003 | [11] -0.024 | [12] 0.158 | [13] -0.028 | saracatinib 0.093 | sotrastaurin -0.047

SNCA (UniProt P37840)
inactive: ibrutinib 0.102 | [1] -0.148 | ralimetinib 0.028 | [2] 0.02 | [3] 0.013 | [4] 0.036 | [5] -0.068 | [6] -0.042 | [7] -0.059 | [8] 0.028 | vemurafenib 0.042 | [9] -0.039 | barasertib -0.027 | [10] 0.08 | volasertib 0.072 | [11] -0.022 | [12] -0.109 | [13] 0.287 | saracatinib -0.035 | sotrastaurin 0.068
